Common to all, as to assay: NCI-60 one-dose screen, 48 h (100 = growth as untreated, 0 = no growth, -100 = all killed)
In assay [1] the test system is SK-MEL-2 melanoma. The note with it: 10 µM unless noted.
Assay [2] deals with EKVX NSCLC. The note with it: 10 µM unless noted.
Assay [3] concerns SN12C renal. The note with it: 10 µM unless noted.
For assay [4], the system named is UO-31 renal. The note with it: 10 µM unless noted.
In assay [5] the test system is TK-10 renal. The note with it: 10 µM unless noted.
Assay [6] has as its system CAKI-1 renal. The note with it: 10 µM.
Assay [7] relates to A498 renal. The note with it: 10 µM unless noted.
In assay [8] the test system is CCRF-CEM leukemia. The note with it: 10 µM unless noted.
In assay [9] the test system is MOLT-4 leukemia. The note with it: 10 µM unless noted.
Assay [10] has as its system SR leukemia. The note with it: 10 µM unless noted.
In assay [11] the test system is RPMI-8226 leukemia. The note with it: 10 µM unless noted.
In assay [12] the test system is OVCAR-8 ovarian. As to conditions: 10 µM unless noted.
The test system of assay [13] is OVCAR-5 ovarian. As to conditions: 10 µM unless noted.
Assay [14] has as its system OVCAR-4 ovarian. As to conditions: 10 µM unless noted.
Assay [15] concerns SK-OV-3 ovarian. The note with it: 10 µM unless noted.
In assay [16] the test system is IGROV1 ovarian. The note with it: 10 µM unless noted.
The test system of assay [17] is OVCAR-3 ovarian. As to conditions: 10 µM unless noted.
In assay [18] the test system is HS 578T breast. As to conditions: 10 µM unless noted.
The test system of assay [19] is NCI/ADR-RES ovarian. As to conditions: 10 µM unless noted.
For assay [20], the system named is ACHN renal. As to conditions: 10 µM unless noted.

The structures appear in SMILES notation. About 83,000 compounds went through this panel and 20% of them were active in at least one assay; those are over-represented in the sample as a whole.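 Testing used 96-well plates and a 48-hour single-concentration exposure. Example: -40 means 40% of the starting cells died.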 Unmarked numbers belong to inactive results. Activity calls are given as the source filed them. Rule for the calls: active = growth percent below 10; inactive = the rest.

For the compound `Cc1ccc(-c2nc3c(N=Nc4ccc(S(N)(=O)=O)cc4)c(N)nn3c(N)c2C#N)cc1`, the growth in [1] was 27%; in assay [2], 69.8%; in assay [3], 33.2%; in assay [4] it was 69%; in assay [5] it was 65.8%; in assay [6], 41%. For the same compound, the growth in assay [7] was 59.3%; in [8] it was 11.9%; in [9] it was 3.58% (active); in [10], 28.9%; in assay [11], -16.4% (active); in [12] it was 44.1%. Moreover, the growth in assay [13] is 78.7%; in assay [14], 52.2%; in [15], 63.8%; in assay [16], 37.4%; in assay [17], 23.6%; in assay [18] it was 39.4%. Besides, the growth in [19] is 99.9%.

`O=C(COc1ccc(Cl)cc1)N1CCN(Cc2ccc3c(c2)OCO3)CC1`: the growth was 123% in assay [1]; 85.9% in assay [2]; 91% in assay [3]; 61.5% in [4]; 116% in [5]; 76.6% in assay [6]. Moreover, the growth in assay [7] is 84.5%; in [8], 97.4%; in assay [9], 100%; in assay [10], 97.8%; in assay [11], 88.7%; in assay [12], 91.8%. The growth is 94.5% in [14]; 93.5% in assay [15]; 106% in assay [16]; 99.2% in assay [17]; 92.8% in [18]; 92.6% in assay [19].

Take `Cc1ccc(Cn2cc(COc3ccc4c5ccnc(C)c5n(CCCc5ccccc5)c4c3)nn2)cc1`: the growth was 94.7% in assay [1]; 80.7% in assay [2]; 94.5% in assay [3]; 55.7% in assay [4]; 97.8% in assay [5]; 73.5% in assay [7]. Further, the growth in [8] was 91.9%; in assay [9], 78.2%; in assay [10], 81.9%; in [11], 64.2%; in assay [12], 94.2%; in assay [13], 103%. For the same compound, the growth was 96% in [14]; 96.9% in assay [15]; 87.5% in assay [16]; 92.6% in [17]; 89.8% in assay [18].

Consider `CC(=O)Nc1ccc(OC(=O)c2ccccc2O)cc1`, for which the growth was 147% in [1]; 93.4% in [2]; 102% in [3]; 88.7% in [4]; 128% in assay [5]; 91.3% in [6]. The growth in [7] is 84.5%; in assay [8] it was 95.9%; in assay [9], 96.2%; in assay [10], 96.9%; in [11], 101%; in assay [12], 110%. Also, the growth in [14] was 105%; in [15] it was 105%; in assay [16] it was 115%; in assay [17], 110%; in assay [18] it was 99.4%; in assay [19], 102%.

`CC(CCC(=O)O)[C@H]1CCC2C3C(=O)C[C@@H]4CC(=O)CC[C@]4(C)C3CC(=O)[C@@]21C` (stereo partly specified): the growth is 128% in assay [1]; 93.6% in [2]; 93.2% in assay [3]; 83.8% in [4]; 116% in assay [5]; 84.7% in assay [6]. Also, the growth was 88% in [7]; 103% in assay [8]; 96.7% in assay [9]; 97.4% in assay [10]; 98.8% in [11]; 103% in assay [12]. Further, the growth in assay [14] was 112%; in assay [15] it was 106%; in assay [16], 105%; in assay [17] it was 117%; in assay [18], 105%; in assay [19] it was 99.7%.

On to `COc1cc2c(cc1OC)-c1c(oc3c4c(ccc3c1=O)OC(C)(C)C=C4)CO2`, for which the growth is 74.3% in [1]; 57.7% in assay [2]; 92.2% in assay [3]; 66.9% in [4]; 67.9% in assay [5]; 56.1% in assay [7]. The growth in assay [8] was 69.5%; in assay [9], 55.1%; in [10], 42.6%; in assay [11] it was 49.3%; in [12], 67.7%; in assay [13] it was 89.3%. Further, the growth in assay [14] was 41.8%; in [15], 77.6%; in [16] it was 85%; in [17] it was 63.7%; in assay [18], 99.8%.

Turning to `COc1cccc(C2CC(c3cc(OC)c(OC)c(OC)c3)=NN2)c1` (stereo unspecified), the growth in assay [1] is 94%; in assay [2], 117%; in assay [3], 91.8%; in [4] it was 94.9%; in assay [5], 106%; in assay [20], 94.3%. Besides, the growth in assay [7] was 82.2%; in [9] it was 81.2%; in [10], 9.95% (active); in assay [11], 56.9%; in assay [12] it was 92.9%; in [13] it was 98.8%. Moreover, the growth in [14] was 85.5%; in assay [15], 89.9%; in assay [16] it was 99.4%; in [18] it was 111%; in assay [19], 63.4%.

For the compound `O=C(O)c1cn(C2CC2)c2cc(N3CCN(C(=O)CSc4nc(NS(=O)(=O)c5ccccc5)cc(=O)[nH]4)CC3)c(F)cc2c1=O`, the growth was 79.7% in assay [1]; 105% in assay [2]; 98.6% in assay [3]; 82% in assay [4]; 118% in assay [5]; 102% in assay [20]. Further, the growth in assay [7] is 113%; in [8] it was 81%; in assay [11], 82.1%; in [12], 98.5%; in assay [13], 112%; in assay [14] it was 104%. In addition, the growth in assay [15] is 117%; in assay [16], 98.3%; in assay [17], 83.9%; in assay [18] it was 89.1%; in assay [19] it was 101%.

Source of the values: PubChem BioAssay (NCI).
